Experiment [1] can be described thus: APR_HepG2_P-H2AX_72hr: Apredica 72-hour HepG2 Assay for H2AX Phosphorylation (AID 2282916).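 Also: phospho-histone H2A.x immunostain intensity per cell marking DNA damage.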 The note with it: imaging, actives raise or lower the signal. The method, boiled down: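 HepG2 human liver cells were exposed for 72 hr to compounds at 0.39–200 uM (10 concentrations, duplicate per plate) in 0.5% v/v DMSO. Fixed, permeabilized cells were immunolabeled for phospho-histone H2A.x with Hoechst 33342 and imaged by HCS fluorescence; bidirectional fit versus DMSO.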

Experiment [2] can be described thus: APR_HepG2_MitoMembPot_72hr: Apredica 72-hour HepG2 Assay for Mitochondrial Membrane Potential (AID 2282917). The settings on record: imaging, actives raise or lower the signal. Summed up:
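Membrane potential read by MitoTracker Red CMXRos (250 nM, 30 min, pre-fixation) fluorescence imaging of HepG2 after 72 hr exposure. Ten concentrations, 0.39–200 uM, duplicate wells, 0.5% DMSO; fitted in both directions against DMSO baseline.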

The nature of experiment [3]: APR_HepG2_MicrotubuleCSK_72hr: Apredica 72-hour HepG2 Assay for Microtubule CSK Stabilty (AID 2282919). The settings on record: HepG2 microtubule cytoskeleton, high-content imaging, actives raise or lower the signal. Summed up: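 Read-out is tubulin fluorescence intensity from high-content imaging of HepG2 cells, with nuclei identified by Hoechst 33342. Treatment lasts 72 h at 0.39–200 uM, and curves are fitted bidirectionally against the DMSO negative control.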

The nature of experiment [4]: APR_HepG2_P-H2AX_24hr: Apredica 24-hour HepG2 Assay for H2AX Phosphorylation (AID 2282920). The note with it: high-content imaging, actives raise or lower the signal. The method, boiled down:
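HepG2, 24 hr, cpd 0.39–200 uM (10 conc, duplicate), DMSO 0.5% v/v final. Fix 3.7% formaldehyde, Triton X-100 permeabilize, anti-phospho-H2A.x 1:200 + Hoechst 2 ug/mL. Imaged, bidirectional fit vs DMSO.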

A short description of experiment [5]: APR_HepG2_StressKinase_72hr: Apredica 72-hour HepG2 Assay for Stress Kinase (AID 2282921). The note with it: HepG2 stress kinase (phospho-c-Jun) imaging, actives raise or lower the signal. The method, boiled down: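 Cells were exposed for 72 h to ten concentrations (0.39–200 uM, duplicate) at 0.5% v/v DMSO final, then fixed with 3.7% formaldehyde, permeabilized and immunostained for phospho-c-Jun (Cy3 secondary) with Hoechst nuclear counterstain.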

Experiment [6] is described as follows: APR_HepG2_StressKinase_24hr: Apredica 24-hour HepG2 Assay for Stress Kinase (AID 2282922). The settings on record: HepG2 stress kinase (phospho-c-Jun) imaging, actives raise or lower the signal. The method, boiled down:
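HepG2, 24 hr dosing, 0.39–200 uM in duplicate, 0.5% DMSO; formaldehyde fix (3.7%), 0.5% Triton X-100; anti-phospho-c-Jun + Cy3 secondary, Hoechst counterstain; ArrayScan imaging; bidirectional curve fit vs DMSO baseline.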

A short description of experiment [7]: APR_HepG2_p53Act_72hr: Apredica 72-hour HepG2 Assay for p53 Activation (AID 2282923).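 Also: average cellular p53 protein immunofluorescence intensity in HepG2 cells.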 The note with it: high-content imaging, actives raise or lower the signal. The method, boiled down:
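Cells were dosed for 72 hr with compounds at 0.39–200 uM in duplicate (final DMSO 0.5% v/v), then fixed in 3.7% formaldehyde, permeabilized with Triton X-100 and immunostained for p53 (Cy5) with Hoechst 33342 nuclear counterstain.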

A short description of experiment [8]: APR_HepG2_NuclearSize_72hr: Apredica 72-hour HepG2 Assay for Nuclear Size (AID 2282925). The settings on record: high-content imaging, actives raise or lower the signal. Summed up: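 HepG2; cpd 0.39–200 uM, 10 conc, duplicate; 72 h; DMSO 0.5% v/v; fix 3.7% formaldehyde 30 min RT; Triton permeabilization; Hoechst 2 ug/mL; HCS imaging 20x; nuclear diameter; gain/loss fit vs DMSO.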

Experiment [9] is described as follows: ATG_CRE_CIS: Attagene CIS-FACTORIAL HepG2 Assay for human cAMP Responsive Element (CRE) binding protein 3 (AID 2282926). The note with it: HepG2 CRE cis-reporter, Attagene multiplexed mRNA; actives raise or lower the signal. Summed up:
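Human liver HepG2, transient MRTU transfection, 24 h compound exposure. Total RNA → oligo(dT) RT → PCR → 6-FAM primer extension → HpaI cut → CE. Activity called both directions vs DMSO.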

Experiment [10] has as its target CCAAT/enhancer-binding protein beta (Homo sapiens) (UniProt P17676). The experiment is described as follows: ATG_C_EBP_CIS: Attagene CIS-FACTORIAL HepG2 Assay for human CCAAT/Enhancer Binding Protein (C/EBP) beta (AID 2282927). The settings on record: HepG2 Attagene cis-factorial transcription factor reporter; actives raise or lower the signal. Summed up: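 Changes in reporter mRNA, rather than exogenous chimeric receptor activity, reflect native C/EBP signalling in transfected HepG2 cells dosed for 24 h; transcripts are detected by RT-PCR and capillary electrophoresis.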

Experiment [11] can be described thus: ATG_CMV_CIS: Attagene CIS-FACTORIAL HepG2 Assay for human CMV (Internal Marker) (AID 2282928).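 Also: endpoint acts as a background internal control marker rather than a target.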 The note with it: HepG2 CMV promoter reporter, transcription factor profiling; actives raise or lower the signal. Summed up: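 HepG2 cells transiently transfected with multiple cis-regulated reporter units; 24 h compound exposure. Reporter mRNA quantified by RT-PCR, 6-FAM primer-extension labeling, HpaI digestion and capillary electrophoresis; bidirectional fitting against DMSO baseline.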

A short description of experiment [12]: ATG_DR4_LXR_CIS: Attagene CIS-FACTORIAL HepG2 Assay for human Liver X Receptor (LXR), DR4 submotif (AID 2282929). The settings on record: HepG2 Attagene DR4 cis-reporter, mRNA transcription; actives raise or lower the signal. Summed up:
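Endogenous factor activity at a DR4 cis-element is read as reporter mRNA in transiently transfected HepG2 cells. Exposure lasts 24 h; transcripts are amplified, fluorescently labelled and sized by capillary electrophoresis, with DMSO as baseline.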

Experiment [13] addresses Aryl hydrocarbon receptor (Homo sapiens) (UniProt P35869). As to the kind of experiment: ATG_Ahr_CIS: Attagene CIS-FACTORIAL HepG2 Assay for human Aryl Hydrocarbon Receptor (Ahr) (AID 2282930). The settings on record: HepG2 AhR cis-factorial reporter transcription; actives raise or lower the signal. Summed up:
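HepG2, transient MRTU (cis) transfection, 24 h exposure. RNA → cDNA → PCR → 6-FAM primer extension → HpaI 2 h 37 C → CE. Fit: bidirectional, DMSO baseline.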

The nature of experiment [14]: ATG_AP_1_CIS: Attagene CIS-FACTORIAL HepG2 Assay for human Activator Protein 1 (AP-1) (AID 2282931). The settings on record: HepG2 Attagene cis-factorial AP-1 reporter mRNA; actives raise or lower the signal. Summed up:
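Fluorescence of labelled PCR fragments separated by capillary electrophoresis gives reporter mRNA levels. HepG2 with transfected cis-regulated reporter units, 24 h exposure; DMSO serves as baseline for bidirectional curve fits.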

The nature of experiment [15]: ATG_AP_2_CIS: Attagene CIS-FACTORIAL HepG2 Assay for human Activator Protein 2 (AP-2) (AID 2282932). The note with it: HepG2 AP-2 cis-reporter, Attagene transcription factor profiling; actives raise or lower the signal. The method, boiled down:
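Step one: transient transfection of HepG2 with reporter transcription units. Step two: 24 h chemical exposure. Step three: RNA extraction, RT-PCR, labelled fragment analysis by capillary electrophoresis; DMSO serves as baseline.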

Experiment [16] can be described thus: ATG_BRE_CIS: Attagene CIS-FACTORIAL HepG2 Assay for human Bone Morphogenetic Protein (BMP) Response Element (BRE) (AID 2282933). The note with it: HepG2 BMP response element reporter, Attagene transcription factor profiling; actives raise or lower the signal. Summed up:
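Read-out: reporter mRNA induction quantified by RT-PCR and capillary electrophoresis after 24 h chemical exposure of transfected HepG2 cells. Endogenous factor activity on the BMP response element; gain or loss fitted against DMSO baseline.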

The nature of experiment [17]: APR_HepG2_MitoMass_72hr: Apredica 72-hour HepG2 Assay for Mitochondrial Mass (AID 2282924).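 Also: MitoTracker Red CMXRos stain intensity per cell imaged as mitochondrial mass.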 The settings on record: high-content imaging, actives raise or lower the signal. The method, boiled down: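 HepG2, 72 hr cmpd, 10 conc 0.39–200 uM in dup, DMSO 0.5% v/v. MitoTracker Red CMXRos 250 nM 30 min pre-fix; formaldehyde 3.7% fix 30 min RT. HCS imaging, gain/loss fit vs DMSO.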

Experiment [18] deals with Retinoic acid receptor alpha (Homo sapiens) (UniProt P10276). As to the kind of experiment: ATG_DR5_RAR_CIS: Attagene CIS-FACTORIAL HepG2 Assay for human Retinoic Acid Receptor Alpha (RARE), DR5 submotif (AID 2282934).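 As to AC50: reporter responds to endogenous RAR alpha beta and gamma in HepG2 not RARA alone.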 The settings on record: HepG2 Attagene cis-factorial RARE DR5 reporter, mRNA; actives raise or lower the signal. Summed up:
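HepG2, transient cis-reporter transfection, 24 h exposure. mRNA readout: RT-PCR, FAM label, HpaI cut, capillary electrophoresis. DMSO baseline, gain/loss fitting.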

“And” between values parts separate entries of the source, which are not always exact repeats. Identical values can stand only once. The source holds several records for some structures; these can differ, active in one and inactive in another. The source made the active and inactive calls. The calls were made as follows: active = hit-call score of the fitted dose curve at least 0.9, where 1 is the maximum; inactive = score below 0.9.

Chain of Retinoic acid receptor alpha (Homo sapiens) (P10276 whole entry, looked up): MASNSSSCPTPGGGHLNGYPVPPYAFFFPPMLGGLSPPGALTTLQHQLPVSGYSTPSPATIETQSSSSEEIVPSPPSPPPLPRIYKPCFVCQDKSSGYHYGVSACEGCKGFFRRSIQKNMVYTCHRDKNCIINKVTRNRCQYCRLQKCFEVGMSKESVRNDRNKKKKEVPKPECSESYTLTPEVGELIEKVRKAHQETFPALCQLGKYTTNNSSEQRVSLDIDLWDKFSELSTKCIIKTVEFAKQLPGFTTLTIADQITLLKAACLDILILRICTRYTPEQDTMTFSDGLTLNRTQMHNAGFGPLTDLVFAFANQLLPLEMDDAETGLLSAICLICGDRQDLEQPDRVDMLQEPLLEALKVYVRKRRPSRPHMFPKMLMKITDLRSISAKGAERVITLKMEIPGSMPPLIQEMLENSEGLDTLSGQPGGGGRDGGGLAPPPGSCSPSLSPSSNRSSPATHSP
Chain of CCAAT/enhancer-binding protein beta (Homo sapiens) (P17676 whole entry, looked up): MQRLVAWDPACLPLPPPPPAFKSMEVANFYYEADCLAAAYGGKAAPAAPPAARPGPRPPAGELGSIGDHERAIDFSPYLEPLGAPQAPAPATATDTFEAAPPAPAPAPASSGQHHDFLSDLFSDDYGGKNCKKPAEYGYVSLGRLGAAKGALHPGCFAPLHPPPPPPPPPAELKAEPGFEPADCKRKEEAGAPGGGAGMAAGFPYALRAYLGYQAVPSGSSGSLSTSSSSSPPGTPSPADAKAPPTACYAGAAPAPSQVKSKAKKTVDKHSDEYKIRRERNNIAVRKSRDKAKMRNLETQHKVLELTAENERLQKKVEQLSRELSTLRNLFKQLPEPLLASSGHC
Chain of Aryl hydrocarbon receptor (Homo sapiens) (P35869 whole entry, looked up): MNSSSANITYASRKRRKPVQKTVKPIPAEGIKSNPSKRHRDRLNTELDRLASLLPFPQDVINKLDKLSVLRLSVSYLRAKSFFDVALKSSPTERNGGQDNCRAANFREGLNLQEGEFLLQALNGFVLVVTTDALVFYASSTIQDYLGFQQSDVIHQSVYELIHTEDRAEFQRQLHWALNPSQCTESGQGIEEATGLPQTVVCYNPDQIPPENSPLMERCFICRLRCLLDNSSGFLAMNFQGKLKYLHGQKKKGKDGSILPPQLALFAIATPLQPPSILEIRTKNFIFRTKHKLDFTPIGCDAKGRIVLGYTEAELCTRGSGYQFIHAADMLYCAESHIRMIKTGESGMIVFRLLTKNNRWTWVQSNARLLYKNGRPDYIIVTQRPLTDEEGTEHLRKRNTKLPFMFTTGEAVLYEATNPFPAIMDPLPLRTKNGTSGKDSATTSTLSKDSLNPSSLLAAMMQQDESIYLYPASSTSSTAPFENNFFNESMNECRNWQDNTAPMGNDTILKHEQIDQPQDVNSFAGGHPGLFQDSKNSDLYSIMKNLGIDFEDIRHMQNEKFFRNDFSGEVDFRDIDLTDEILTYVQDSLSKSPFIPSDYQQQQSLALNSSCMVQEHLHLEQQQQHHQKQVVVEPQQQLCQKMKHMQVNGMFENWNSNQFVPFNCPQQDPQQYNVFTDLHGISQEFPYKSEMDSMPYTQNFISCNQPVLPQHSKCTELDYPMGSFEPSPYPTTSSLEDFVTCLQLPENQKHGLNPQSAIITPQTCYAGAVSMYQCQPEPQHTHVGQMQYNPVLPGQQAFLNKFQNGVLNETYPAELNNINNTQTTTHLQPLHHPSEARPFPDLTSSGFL

In general, AC50 refers to the concentration giving half of the maximal activity seen. In the case of `CCOC(=O)CC(SP(=S)(OC)OC)C(=O)OCC` (configuration not stated), the outcome in [1], in [2], in experiment [3], in experiment [4], in experiment [5] and in [6] was inactive. For the same compound, the result in experiment [7], in experiment [8], in experiment [9], in experiment [10], in experiment [11] and in [12] was inactive. In addition, the call in experiment [13], in [14] and in experiment [15] was inactive. The half-maximal activity concentration (AC50) in [9] is 26.6 µM (active); in experiment [14], 41.2 µM (active); in experiment [16], 69.2 µM (active) and 28.1 µM (active).
As to `Oc1ccccc1-c1ccccc1`, the compound was called inactive in experiment [1], in experiment [2], in [3], in experiment [4], in experiment [6] and in [7]. Moreover, the result in experiment [17], in experiment [8], in experiment [9], in experiment [10], in [11] and in [13] was inactive. Besides, the result in experiment [14] and in [15] was inactive. Also, the AC50 in experiment [9] was 148 µM (active); in [11], 56.6 µM (active); in experiment [12] it was 80.3 µM (active) and 64 µM (active); in experiment [13], 40.5 µM (active); in experiment [14], 88.3 µM (active).
For `CCOc1cc(Oc2ccc(C(F)(F)F)cc2Cl)ccc1[N+](=O)[O-]`, the outcome in experiment [1], in [2], in [4], in experiment [6], in [7] and in experiment [8] was inactive. Besides, the call in [9], in experiment [13], in experiment [15] and in experiment [18] was inactive. For the same compound, the AC50 in experiment [3] is 19.8 µM (active); in experiment [10], 23.6 µM (active); in experiment [11], 13.6 µM (active); in experiment [12] it was 33.1 µM (active); in [14] it was 22 µM (active).
`N#Cc1nn(-c2c(Cl)cc(C(F)(F)F)cc2Cl)c(N)c1S(=O)C(F)(F)F` (configuration not stated): the AC50 in [1] was 34.9 µM (active); in [3], 179 µM (active); in experiment [4], 107 µM (active); in experiment [5], 105 µM (active); in [9], 17.5 µM (active); in [10], 18.1 µM (active). Also, the results for the AC50 in [12], in experiment [14] and in [18] were 50.5 µM (active), 9.67 µM (active) and 7.78 µM (active), respectively. For the same compound, the call in experiment [2], in experiment [6], in [7], in experiment [8], in [9] and in experiment [10] was inactive. For the same compound, the call in [11], in [12], in experiment [13], in experiment [14], in experiment [15] and in [18] was inactive.
With `CON(C)C(=O)Nc1ccc(Cl)c(Cl)c1`, the call in [1], in experiment [3], in experiment [4], in experiment [6], in experiment [7] and in [8] was inactive. Further, the outcome in experiment [9], in experiment [10], in experiment [11], in experiment [12], in experiment [14] and in experiment [15] was inactive. Besides, the compound was classed as inactive in experiment [16] and in experiment [18]. The AC50 in experiment [2] was 23.1 µM (active); in [17] it was 67 µM (active); in experiment [11], 55.6 µM (active); in experiment [13], 27.4 µM (active) [middle of 4 runs].
Take `C#CCOS(=O)OC1CCCCC1Oc1ccc(C(C)(C)C)cc1` (configuration not stated): the call in [1], in [4], in [6], in experiment [7], in [17] and in experiment [8] was inactive. In addition, the outcome in [11], in [12], in experiment [13], in experiment [15] and in experiment [18] was inactive. Further, the AC50 in experiment [2] is 3.43 µM (active); in [3] it was 2.25 µM (active); in experiment [9], 0.994 µM (active); in experiment [10], 0.658 µM (active); in [14], 1.55 µM (active).

The values above are taken from PubChem BioAssay (EPA / NIEHS).
